According to PubChem BioAssay (NCI):
Compounds without any hit were thinned out: in the full panel of roughly 79,000, 15% have a hit. Unmarked numbers belong to inactive results. Activity calls are given as the source filed them. Rule as the data show it: active = growth inhibition above about 70%; inactive = the rest.

Experiments:
[1] = NCI Yeast Anticancer Drug Screen. Data for the rad50 strain (AID 155);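 also: 0% = growth of vehicle-only cultures of the same strain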; conditions: S. cerevisiae rad50 strain growth inhibition; at 50.0 µM; hits give high values
Summary of the method: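 Cells are treated with compound, grown, and their growth is then scored against vehicle-only cultures of the same repair-deficient yeast strain.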

[2] = NCI Yeast Anticancer Drug Screen. Data for the mec2-1 strain (AID 157); conditions: S. cerevisiae mec2-1 strain, at 50.0 µM, hits give high values
Summary of the method: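 Test agents were screened against the mec2-1 yeast strain, with defined DNA repair or cell cycle alteration. Growth was scored as inhibition against vehicle-only controls.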

[3] = NCI Yeast Anticancer Drug Screen. Data for the sgs1 mgt1 strain (AID 161);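 also: 0% = growth of cultures given vehicle only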; conditions: S. cerevisiae sgs1 mgt1 strain, at 50.0 µM, hits give high values
Summary of the method: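 Genetically altered yeast, compound exposure, growth inhibition relative to vehicle.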

[4] = NCI Yeast Anticancer Drug Screen. Data for the cln2 rad14 strain (AID 165);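 also: 0% = growth equal to vehicle treated cultures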; conditions: S. cerevisiae cln2 rad14 strain, at 50.0 µM, hits give high values
Summary of the method: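 Growth of compound-exposed yeast (cln2 rad14 genotype) measured and expressed as inhibition relative to vehicle.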

[5] = NCI Yeast Anticancer Drug Screen. Data for the bub3 strain (AID 167); conditions: S. cerevisiae bub3 mutant strain, at 50.0 µM, hits give high values
Summary of the method: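 Part of a panel of yeast mutants defective in DNA damage repair or cell cycle regulation. Each strain is grown with compound, and inhibition is calculated relative to solvent-treated cultures.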

[6] = NCI Yeast Anticancer Drug Screen. Data for the mlh1 rad18 strain (AID 175); conditions: S. cerevisiae mlh1 rad18 strain growth inhibition; at 50.0 µM; hits give high values
Summary of the method: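 In this whole-cell yeast screen, a strain with altered DNA damage repair is challenged with compound, and its growth is measured against matched vehicle-treated controls.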

Row | Compound | growth inhibition [1] | growth inhibition [2] | growth inhibition [3] | growth inhibition [4] | growth inhibition [5] | growth inhibition [6]
1 | O=S(=O)(N=N/C=C1\C=CC=CN1O)c1cccs1 | -12.1% | 6.3% | -8.25% | -1.15% | -26.4% | -21.1%
2 | CN(C)CCNc1ccc2nnn3c4ccccc4c(=O)c1c23 | 32.5% | 7.45% | 11.2% | 29.7% | 3% | 25.5%
3 | COC(=O)C(C)(C)c1ccccc1C(C)(C)C(=O)OC | -5.85% | 6.05% | -1.4% | -7.95% | 9.35% | 3.9%
4 | [Cl][Pt+2][Cl].[NH-]C1CCC1[NH-] (stereo unspecified) | 4.7% | -9.3% | -12% | -24.4% | -4.1% | 10.5%
5 | Nc1nc(=O)n(CCCOc2cccc(Cl)c2)cc1-c1ccc(Cl)c(Cl)c1 | 52.6% | 49.4% | 52.2% | 68.8% | 87% (active) | 51.5%
6 | CC(C)C(=O)OCc1ccccc1 | 0.95% | -5.7% | -6.75% | -3.9% | -10.8% | -24.9%
7 | COc1ccc(C(=O)Nc2c(N)ncnc2N)cc1 | 16.8% | 73.7% (active) | 35.1% | -3.6% | 16.5% | 15.1%
8 | COC(=O)c1c(O)cc(OC)cc1OCc1ccccc1 | 10.7% | -4.4% | -4.8% | 27.6% | 31.4% | 2.95%
9 | CC(=O)NCc1cc(C)c(CBr)cc1CBr | -1.95% | -10.8% | -3.6% | 7.2% | 7.1% | 10.1%
10 | O=C(NCCN1CCOCC1)c1ccc(C(=O)NCCN2CCOCC2)cc1 | 35% | 22.9% | 32.6% | 17.5% | 1.6% | 33.9%
11 | CCCCS(=O)(=O)Nc1cccc(C(=O)O)c1 | 2.85% | -9.1% | 20.9% | -17.4% | 39.8% | -7.15%
12 | c1ccc(-c2c(-c3cccs3)[nH]c(-c3cccs3)c2-c2ccccn2)nc1 | -6.7% | 17.1% | 45.7% | -29.4% | -6.6% | -57%
13 | O=C1CN(N2CCOCC2)CC(=O)N2CCCCN12 | 20.9% | 1.25% | 13.9% | 19.9% | 10.4% | 6.25%
14 | N=c1nc2n(cc1F)C1OC(CO)C(O)C1O2 (stereo unspecified) | -18.1% | 7.7% | 15.3% | -37.3% | -0.1% | -8%
15 | CN(C)C(=S)/N=c1\ss/c(=N\C(=S)N(C)C)n1-c1ccc2c(c1)OCO2 | -16.1% | -4.1% | -3.45% | -1.45% | -16.9% | 1.7%
16 | CC1(C)C(=NN=C(N)N)C(C)(C)C1=NN=C(N)N | -3.35% | -6.95% | -15.8% | 29.3% | -18.5% | 14.7%
17 | Cc1ccc(S(=O)(=O)NNC(=O)Nc2cccc(C(F)(F)F)c2)cc1 | 24.4% | -18% | 18.1% | -2.15% | -0.3% | 54.7%
18 | CN(C)S(=O)(=O)N1CCCc2ccccc21 | 3.4% | 8.8% | 3.55% | 7.1% | 31.1% | 11%
19 | N#CNc1ccccc1 | 0.05% | 6.15% | -12.2% | -8.8% | 5.15% | 3.45%
20 | OC(CC1=NCCS1)(c1ccccc1)c1ccccc1 | 98% (active) | 98.8% (active) | 96.8% (active) | 98.1% (active) | 98.2% (active) | 98.2% (active)
21 | O=C(OCc1ccccc1)/C(c1ccccc1)=[N+]1/C(=S)Nc2ccc([N+](=O)[O-])cc21 | 3% | -5% | 1.6% | 3.8% | 13.9% | 7.9%
